Results reported in PubChem BioAssay (NCI).
Values joined by “and” are separate entries in the source; they are usually repeats but may differ in a detail not shown here. Equal entries are not always repeated. This is part of a sample that, as a whole, favours compounds with a hit. Of some 83,000 tested, about 20% had one in any assay.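 Growth was measured after 48 h exposure to one concentration of compound in 96-well plates. Values under 10 count as active.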 A number with no mark means an inactive call. Active and inactive are the calls of the source.

System: HL-60(TB) leukemia
Experiment: NCI-60 one-dose screen, 48 h (100 = growth as untreated, 0 = no growth, -100 = all killed)
Conditions: 10 µM unless noted

SMILES | growth
Cc1ccc(C=C2C(Cl)=C(Cl)C(Cl)=C2Cl)cc1 | 7.68% (active)
COc1ccc(-c2nnc3n(C)c(=O)c4ccccc4n23)cc1N | -22.8% (active)
O=S1(=O)CC(Br)C(Br)C1 (stereo not given) | 34.4% and 81.8%
Nc1ccc(N=Nc2ccc(S(=O)(=O)O)cc2)cc1S(=O)(=O)O | 98.5% and 146%
c1ccc2c(c1)Oc1cccnc1-n1nccc1-2 | 101%
N#CCCN=Nc1c(O)[nH]c2ccc(F)cc12 | 110%
Cc1cccc2c1NC(=O)C2(c1ccc(O)cc1)c1ccc(O)cc1 | 83%
COc1ccc(-c2nc(SCC(C)C)nc(N/N=C\c3ccc(F)cc3)c2C#N)cc1 | 83.4%
Cc1cc(N2CCCCC2)nc(N(CCCNc2ccnc3cc(Cl)ccc23)Cc2ccco2)n1 | -43.6% (active)
CC(CCC#N)(CCC#N)C(=O)c1ccccc1 | 88.7%
CC1=CC(O)C2CC1C2(C)C (stereo not given) | 100% and 73.7%
Nc1nc(SC/C=C/CCl)c2[nH]cnc2n1 | 97.8% and 103%
COc1ccc(OC)c(NCC(=O)n2nc(/C=C\c3ccc(O)c(OC)c3)cc2/C=C\c2ccc(O)c(OC)c2)c1 | -8.64% (active)
CC1=C(/C=C/C(C)=C/C=C/C(C)=C/C(=O)O)C(C)(C)CCC1 | 79.2% and 46.2% and 67%
CCCc1c(C)c2sc(=O)[nH]c2[nH]c1=O | 101%
